# Target: PUM1 PUF domain R4-SRA (Homo sapiens, UniProt Q14671 828-1176, N971S;H972R;Q975A)
# Assay: yeast three-hybrid, YBZ-1, SC-Leu-His + 0.5 mM 3-AT, 4 days
# Settings: tags: N-Gal4 AD-HA kept; label: inside an RPR1-promoter hybrid RNA with tandem MS2 sites; ssRNA
# In short: (§1)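 Sequencing with Illumina followed PCR amplification of the repeat regions from transformants grown four days on SC-Leu (input) or SC-Leu-His + 0.5 mM 3-AT (selection). The transformants were strain YBZ-1 with a LexA–MS2 coat fusion and a HIS3 reporter, carrying Pumilio-1 PUF domain libraries and matching RNA elements. The interaction score is the log change in variant frequency from input to selection, computed in log2 with a pseudocount of 1 for absent variants.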
row,Sequence,binding signal
1,GGCUAGAACUAGUGGAUCCCCCGGCGCCCGGCGGCUCGAGCCCGGGUAAGUGUAUAUAGUCUGCAUGCCGCCGGGCGCCAUGCCUGCAGGUCGACUCUAGAAAACAUG,1.92 log2 enrichment (interaction score)
2,GGCUAGAACUAGUGGAUCCCCCGGCGCCCGGCGGCUCGAGCCCGGGUAAGUGUACAUAGUCUGCAUGCCGCCGGGCGCCAUGCCUGCAGGUCGACUCUAGAAAACAUG,1.76 log2 enrichment (interaction score)
3,GGCUAGAACUAGUGGAUCCCCCGGCGCCCGGCGGCUCGAGCCCGGGUAAGUGUAAAUAGUCUGCAUGCCGCCGGGCGCCAUGCCUGCAGGUCGACUCUAGAAAACAUG,4.71 log2 enrichment (interaction score)

# Target: T1, PUM1 PUF domain R6-KWA (Homo sapiens, UniProt Q14671 828-1176, N1043K;Y1044W;Q1047A)
# T1 sequence: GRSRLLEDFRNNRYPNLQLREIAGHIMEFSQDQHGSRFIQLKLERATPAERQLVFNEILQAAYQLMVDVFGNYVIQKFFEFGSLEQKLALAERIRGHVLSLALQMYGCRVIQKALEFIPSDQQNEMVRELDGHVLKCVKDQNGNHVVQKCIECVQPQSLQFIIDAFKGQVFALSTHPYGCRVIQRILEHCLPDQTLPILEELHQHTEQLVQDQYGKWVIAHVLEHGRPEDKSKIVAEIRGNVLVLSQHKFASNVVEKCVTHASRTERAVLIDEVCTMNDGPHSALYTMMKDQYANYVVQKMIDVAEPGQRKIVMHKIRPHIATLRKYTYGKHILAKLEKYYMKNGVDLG
# Assay: as above
# Settings: tags: N-Gal4 AD-HA kept; label: inside an RPR1-promoter hybrid RNA with tandem MS2 sites; ssRNA
# In short: as §1
row,Sequence,binding signal
1,GGCUAGAACUAGUGGAUCCCCCGGCGCCCGGCGGCUCGAGCCCGGGUAAGUGAAAAUAGUCUGCAUGCCGCCGGGCGCCAUGCCUGCAGGUCGACUCUAGAAAACAUG,2.73 log2 enrichment (interaction score)
2,GGCUAGAACUAGUGGAUCCCCCGGCGCCCGGCGGCUCGAGCCCGGGUAAGUGCAAAUAGUCUGCAUGCCGCCGGGCGCCAUGCCUGCAGGUCGACUCUAGAAAACAUG,4.16 log2 enrichment (interaction score)
3,GGCUAGAACUAGUGGAUCCCCCGGCGCCCGGCGGCUCGAGCCCGGGUAAGUGUAAAUAGUCUGCAUGCCGCCGGGCGCCAUGCCUGCAGGUCGACUCUAGAAAACAUG,2 log2 enrichment (interaction score)

# Target: PUM1 PUF domain R5-KFA (Homo sapiens, UniProt Q14671 828-1176, C1007K;R1008F;Q1011A)
# Sequence (Q14671 828-1176 C1007K/R1008F/Q1011A): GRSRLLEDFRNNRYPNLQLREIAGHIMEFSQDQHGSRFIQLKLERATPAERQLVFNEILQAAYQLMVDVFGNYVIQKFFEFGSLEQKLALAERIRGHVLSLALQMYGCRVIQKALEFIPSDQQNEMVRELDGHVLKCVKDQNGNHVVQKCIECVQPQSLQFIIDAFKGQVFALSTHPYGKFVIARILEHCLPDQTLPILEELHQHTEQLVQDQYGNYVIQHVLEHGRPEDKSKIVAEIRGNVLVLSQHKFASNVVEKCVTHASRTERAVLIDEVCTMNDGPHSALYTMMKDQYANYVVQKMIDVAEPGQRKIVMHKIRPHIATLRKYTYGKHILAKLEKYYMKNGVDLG
# Assay: as above
# Settings: tags: N-Gal4 AD-HA kept; label: inside an RPR1-promoter hybrid RNA with tandem MS2 sites; ssRNA
# In short: as §1
row,Sequence,binding signal
1,GGCUAGAACUAGUGGAUCCCCCGGCGCCCGGCGGCUCGAGCCCGGGUAAGUGUUAAUAGUCUGCAUGCCGCCGGGCGCCAUGCCUGCAGGUCGACUCUAGAAAACAUG,4.8 log2 enrichment (interaction score)
2,GGCUAGAACUAGUGGAUCCCCCGGCGCCCGGCGGCUCGAGCCCGGGUAAGUGUCAAUAGUCUGCAUGCCGCCGGGCGCCAUGCCUGCAGGUCGACUCUAGAAAACAUG,4.46 log2 enrichment (interaction score)
3,GGCUAGAACUAGUGGAUCCCCCGGCGCCCGGCGGCUCGAGCCCGGGUAAGUGUAAAUAGUCUGCAUGCCGCCGGGCGCCAUGCCUGCAGGUCGACUCUAGAAAACAUG,4.26 log2 enrichment (interaction score)
